Results as given in PubChem BioAssay (NCATS).
“And” between values parts separate entries of the source, which are not always exact repeats. Equal values may be shown once. Results filed as inconclusive are left out. The source made the active and inactive calls. Unless noted, calls come from the whole dose curve; as a rule, active = well fitted curve in the direction sought with a large enough effect; inconclusive = small, poorly fitted or top-dose-only effect, or another doubt; inactive = no such curve, though single readings can be large; an effect the other way counts as inactive or inconclusive.

Columns and labels:
[1] = AP1 Signaling Pathway (AID 357; active = well fitted curve in either direction with a large enough effect, not every such curve was filed as active; note: % is set by controls: 0 for no effect and ±100 for the full control effect)
Summary of the method: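 AP-1-bla ME-180 cells with beta-lactamase reporter under AP-1 response element, stimulated with EC50 EGF; compounds titrated, 5 hours at 37 degrees Celsius. CCF4 read at 460/530 nm ratio; positive and negative modulators judged by AC50.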

[2] = Cell Viability - BJ (AID 421; calls by dose curve;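 note: potency is the fitted concentration of half-maximal effect; cells exposed to compound for 40 hours at 37 °C before readout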); details: BJ fibroblast viability, qHTS
Summary of the method: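 Normal human BJ foreskin fibroblasts, 1500/well in complete medium, treated 40 hr at 37 °C. Cellular ATP by CellTiter-Glo luminescence; normalized to DMSO and 100 uM tamoxifen, AC50 from Hill fit.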

[3] = Cell Viability - MRC5 (AID 434; calls by dose curve;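 note: potency is the fitted concentration of half-maximal effect; potency reflects cytotoxicity seen as loss of intracellular ATP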); details: MRC5 lung fibroblast viability, qHTS
Summary of the method: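 MRC5 normal human lung fibroblasts, 1500 cells/well, exposed to compound for 40 hr at 37 C. Cellular ATP was read by CellTiter-Glo luminescence; data normalized to DMSO and 100 uM tamoxifen, with AC50 from Hill fits.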

[4] = NFAT Signaling Pathway (AID 444; active = well fitted curve in either direction with a large enough effect, not every such curve was filed as active;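 note: carbachol stimulus at about its EC50 of 1 µM final; % is set by controls: 0 for no effect and ±100 for the full control effect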)
Summary of the method: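 Jurkat cells with NFAT-driven β-lactamase reporter and co-expressed M1 receptor, stimulated with carbachol (final 1 uM, ~EC50), compound titration, 5 h at 37 °C. CCF4 loaded 1 h at RT; 460/530 nm ratio gave %activity and AC50.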

[5] = Stat Signaling Pathway (AID 446; active = well fitted curve in either direction with a large enough effect, not every such curve was filed as active;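 note: ME-180 cervical cancer cells given 40 pM IL-6 alongside compound; SIE-controlled beta-lactamase reporter measured as 460/530 nm FRET emission ratio; % is set by controls: 0 for no effect and ±100 for the full control effect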); details: ME-180 SIE beta-lactamase reporter, IL-6 stimulated, 5 h
Summary of the method: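 ME-180 cells carrying a SIE-driven beta-lactamase reporter are stimulated with 40 pM IL-6 for 5 h at 37C in the presence of compound. The 460/530 nm FRET substrate ratio is read after 2.5 h at RT. Data are normalised to 300 pM IL-6 and to 125 nM JAK inhibitor controls.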

[6] = molecular target: Mitogen-activated protein kinase 10 (Mus musculus) (UniProt Q61831); test: JNK3 AlphaScreen Assay (AID 530; active = well fitted curve in either direction with a large enough effect, not every such curve was filed as active;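 note: kinase came from lysate of stimulated human HepG2 cells; signal reports phosphorylation of biotinylated GST-cJun 1-79 at Ser73 with 10 µM ATP; % is set by controls: 0 for no effect and ±100 for the full control effect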)
Summary of the method: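 qHTS format: compounds tested as titrations against IL-1beta/TNF-alpha-activated HepG2 lysate JNK3 with biotin-GST-cJun substrate and 10 uM ATP at room temperature. Loss of anti-phospho-cJun AlphaScreen signal indicates inhibition.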

[7] = Cell Viability - HUV-EC-C (AID 542); note: % is set by controls: 0 for no effect and ±100 for the full control effect; nearly all actives have a fitted effect of over 35% in size
Summary of the method: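 HUV-EC-C normal human vascular endothelial cells, 1000 cells/well, pre-incubated 5 hr at 37 °C, then exposed to compounds for 40 hr at 37 °C in complete medium. Viability measured as intracellular ATP by CellTiter-Glo luminescence; AC50 from Hill fits.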

[8] = Cell Viability - H-4-II-E (AID 543); note: % is set by controls: 0 for no effect and ±100 for the full control effect; nearly all actives have a fitted effect of over 35% in size
Summary of the method: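 Rat hepatoma H-4-II-E cells (1500/well) were plated, incubated 5 hr at 37 °C, then exposed to compounds for 40 hr at 37 °C. Cellular ATP was read by CellTiter-Glo luminescence; AC50 came from Hill-equation fits of concentration-response data.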

[9] = Cell Viability - SH-SY5Y (AID 544); details: SH-SY5Y neuroblastoma cell viability; viability change, negative = cytotoxic: at 92.2 µM (top of the series);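 note: 0% = DMSO alone and -100% = 100 µM tamoxifen; nearly all actives have a fitted effect of over 55% in size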
Summary of the method: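 Human neuroblastoma SH-SY5Y cells (1500/well) in complete medium were exposed to compounds for 40 hr at 37 °C; intracellular ATP was then quantified by CellTiter-Glo luminescence after 20 min at room temperature. AC50 came from Hill-equation concentration-response fits.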

[10] = Cell Viability - Renal Proximal Tubule (AID 545); details: renal proximal tubule cells viability, primary cells of rat origin; activity change, negative = cytotoxicity: at 91.7 µM (top of the series);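 note: 0% = DMSO only and -100% = 100 µM tamoxifen; nearly all actives have a fitted effect of over 40% in size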
Summary of the method: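 Luminescent ATP signal (CellTiter-Glo) served as the viability read-out after 40 hr compound exposure of freshly isolated rat proximal tubule cells at 37 °C. Concentration-dependent ATP loss was fitted with the Hill equation to give AC50.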

[11] = molecular target: Cytochrome P450 1A2 (Homo sapiens) (UniProt P05177); test: p450-cyp1a2 (AID 410; calls by dose curve; note: potency is the fitted concentration of half-maximal effect)
Sequence of Cytochrome P450 1A2 (Homo sapiens) (P05177 whole entry, looked up): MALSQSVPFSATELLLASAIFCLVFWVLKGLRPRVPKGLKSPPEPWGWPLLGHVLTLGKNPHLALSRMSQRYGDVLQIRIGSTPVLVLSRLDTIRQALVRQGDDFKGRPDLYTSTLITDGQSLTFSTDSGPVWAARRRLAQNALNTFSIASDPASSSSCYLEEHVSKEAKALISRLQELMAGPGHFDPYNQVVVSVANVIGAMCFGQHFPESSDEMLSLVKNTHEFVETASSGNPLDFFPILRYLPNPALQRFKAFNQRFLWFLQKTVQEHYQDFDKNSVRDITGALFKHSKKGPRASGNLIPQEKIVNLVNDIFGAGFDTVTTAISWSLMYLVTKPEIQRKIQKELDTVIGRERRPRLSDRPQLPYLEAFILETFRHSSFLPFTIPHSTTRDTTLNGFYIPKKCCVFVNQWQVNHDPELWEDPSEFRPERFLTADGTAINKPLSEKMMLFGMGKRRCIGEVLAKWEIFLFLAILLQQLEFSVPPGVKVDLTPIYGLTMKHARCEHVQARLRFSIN
Summary of the method: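 Human CYP1A2 (20nM) demethylated Luciferin-ME at its Km (100uM) in 100mM KPO4. After 10 min compound preincubation, NADPH regeneration ran the reaction 60 min at room temperature. Luciferin was read by luminescence, normalized to 57 uM furafylline.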

[12] = molecular target: Glucocorticoid receptor (Homo sapiens) (UniProt P04150); test: GR-EFC Redistribution (AID 451; calls by dose curve; note: potency is the fitted concentration of half-maximal effect); details: CHO-K1 GR-EFC translocation, beta-gal luminescence, 2 h
Sequence of Glucocorticoid receptor (Homo sapiens) (P04150 whole entry, looked up, the tested form may be a part): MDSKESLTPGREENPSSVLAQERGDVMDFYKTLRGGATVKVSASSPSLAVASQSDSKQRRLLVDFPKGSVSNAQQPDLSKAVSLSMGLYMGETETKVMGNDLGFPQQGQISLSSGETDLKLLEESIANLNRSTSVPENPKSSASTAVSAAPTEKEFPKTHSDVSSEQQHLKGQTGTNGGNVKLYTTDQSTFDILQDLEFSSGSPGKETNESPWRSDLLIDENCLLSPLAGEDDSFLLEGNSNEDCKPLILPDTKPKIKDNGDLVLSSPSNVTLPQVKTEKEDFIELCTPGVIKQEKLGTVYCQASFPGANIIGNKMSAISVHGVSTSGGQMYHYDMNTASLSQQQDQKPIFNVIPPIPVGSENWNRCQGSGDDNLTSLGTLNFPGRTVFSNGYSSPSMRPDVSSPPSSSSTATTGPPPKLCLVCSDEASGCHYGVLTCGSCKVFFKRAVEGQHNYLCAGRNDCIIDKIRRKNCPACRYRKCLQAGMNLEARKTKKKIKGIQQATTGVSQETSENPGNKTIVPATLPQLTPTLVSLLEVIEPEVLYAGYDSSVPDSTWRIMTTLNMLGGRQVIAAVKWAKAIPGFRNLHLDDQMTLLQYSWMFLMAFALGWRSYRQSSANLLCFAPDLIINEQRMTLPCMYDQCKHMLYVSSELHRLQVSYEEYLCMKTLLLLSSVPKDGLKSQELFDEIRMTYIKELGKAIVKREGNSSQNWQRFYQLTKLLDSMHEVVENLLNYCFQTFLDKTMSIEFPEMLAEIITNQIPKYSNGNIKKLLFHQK
Summary of the method: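 CHO-K1 cells expressing nuclear EA and GR-ED fragments of b-gal; compounds titrated up to 46 uM final, 2 h at 37 C. GR nuclear translocation read as complemented b-gal luminescence after 1 h RT detection.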

[13] = Cell Viability - Hek293 (AID 427;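 active = compounds whose dose-response curve shows a full or clear partial loss of cell viability, called from curve shape rather than a numeric limit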;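 note: potency is the fitted concentration of half-maximal effect; cells exposed to compound for 40 hours at 37 °C before reading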); details: qHTS
Summary of the method: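 HEK293 cells in complete medium were exposed to compound for 40 hr at 37 °C, then cellular ATP was read by CellTiter-Glo luminescence. Data were normalized to DMSO (basal) and 100 uM tamoxifen (100% inhibition), and AC50 came from Hill fits.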

[14] = Cell Viability - HepG2 (AID 433; calls by dose curve;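 note: potency is the fitted concentration of half-maximal effect; potency for ATP loss meaning cytotoxicity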); details: qHTS
Summary of the method: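 Read-out is luciferase-based quantitation of cellular ATP as a measure of viable HepG2 cells after 40 h treatment at 37 °C. Signal decrease is scaled between DMSO-only and 100 uM tamoxifen controls, with AC50 fitted by the Hill equation.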

[15] = Cell Viability - SK-N-SH (AID 435; calls by dose curve;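 note: potency is the fitted concentration of half-maximal effect; compound exposure lasted 40 h at 37 °C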); details: SK-N-SH neuroblastoma cell viability qHTS
Summary of the method: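 Luminescent ATP signal served as the viability read-out after 40 hours of compound treatment of human neuroblastoma SK-N-SH cells. Concentration-response data, scaled between DMSO and 100 uM tamoxifen, gave AC50 values by standard Hill modeling.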

[16] = Cell Viability - N2a (AID 540); details: N2a mouse neuroblastoma cell viability; activity change, negative = cytotoxicity: at 92.2 µM (top of the series);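 note: plate controls were DMSO alone for no effect and tamoxifen control for full effect; nearly all actives have a fitted effect of over 45% in size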
Summary of the method: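 Mouse neuroblastoma N2a cells (1500/well) were preincubated 5 hr at 37 °C, then exposed to compounds for 40 hr at 37 °C in complete medium. Viability was read as intracellular ATP by CellTiter-Glo luminescence; AC50 from Hill fits.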

[17] = Cell Viability - NIH 3T3 (AID 541); details: NIH 3T3 cell viability, qHTS; at 92.2 µM (top of the series);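 note: plate controls were DMSO alone for no effect and tamoxifen positive control for full effect; nearly all actives have a fitted effect of over 25% in size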
Summary of the method: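 NIH 3T3 mouse embryo fibroblasts (1000 cells/well) were plated in complete medium and treated with compound for 40 hr at 37 °C. Viability was read as intracellular ATP by CellTiter-Glo luminescence; AC50 values came from Hill-equation fits of concentration-response data.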

[18] = Cell Viability - Mesenchymal (AID 546); details: mesenchymal cells viability, qHTS; activity change, negative = cytotoxicity: at 91.7 µM (top of the series);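 note: cells exposed to compound for 40 hours before reading; 0% = DMSO only and -100% = 100 µM tamoxifen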
Summary of the method: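 Human kidney mesenchymal cells from normal renal glomeruli, 1000 cells/well, rested 5 hr at 37 °C, then treated 40 hr at 37 °C in complete medium. Cellular ATP read by CellTiter-Glo luminescence; AC50 from Hill-equation fits.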

[19] = Cell Viability - Jurkat (AID 426;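 active = dose-dependent loss of cell ATP signal giving a full or clear fitted curve, ranked by lower potency value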; note: potency is the fitted concentration of half-maximal effect); details: qHTS
Summary of the method: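 Jurkat (clone E6-1, human T-cell leukemia) cells, 5000/well in complete medium, were exposed to compound for 40 hr at 37 °C. Viability was read as intracellular ATP by CellTiter-Glo luminescence; AC50 came from Hill fits of concentration-response data.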

O=C(O)c1cc(O)c2c(c1)C(=O)c1cccc(O)c1C2=O
inactive: outcome [1] | Potency [2] > 92 µM | Potency [3] > 92 µM | outcome [4] | activity, negative = inhibition ([5]; at 17.2 µM (top of the series)) 11.9% | outcome [6] | Potency [7] | Potency [8] | Potency [9] | Potency [10]

COc1ccc(-c2coc3cc(O)cc(O)c3c2=O)cc1
active: Potency [11] 3.98 µM
inactive: outcome [1] | outcome [4] | activity, negative = inhibition ([5]; at 17.2 µM (top of the series)) 5.25% | Potency [12] > 46 µM | outcome [6]

CCCCC1C(=O)N(c2ccccc2)N(c2ccccc2)C1=O
inactive: outcome [1] | Potency [11] | Potency [2] > 92 µM | Potency [13] > 92 µM | Potency [14] > 92 µM | Potency [3] > 92 µM | Potency [15] > 92 µM | outcome [4] | activity, negative = inhibition ([5]; at 17.2 µM (top of the series)) -15.3% | activity, negative = inhibition ([5]; at 38 µM (top of the series)) -22.4% | Potency [12] > 46 µM | outcome [6] | Potency [16] | activity change, negative = cytotoxicity [17] -19.1% | Potency [7] | Potency [8] | Potency [9] | Potency [10] | Potency [18]

O=C1C[C@@H](c2ccc(O)cc2)Oc2cc(O)cc(O)c21
inactive: outcome [1] | outcome [4] | activity, negative = inhibition ([5]; at 17.2 µM (top of the series)) 0.762% | Potency [12] > 20.6 µM and > 46 µM | outcome [6]

CC(C)[C@H](CO)Nc1nc(Nc2ccc(C(=O)O)c(Cl)c2)c2ncn(C(C)C)c2n1
inactive: Potency [11] | Potency [12] > 46 µM | outcome [6]

CC(=O)O[C@]1(C(C)=O)CC[C@H]2[C@@H]3C=C(Cl)C4=CC(=O)[C@@H]5C[C@@H]5[C@]4(C)[C@H]3CC[C@@]21C
inactive: Potency [2] > 92 µM | Potency [14] > 92 µM | Potency [3] > 92 µM | outcome [6] | Potency [7] | Potency [9] | Potency [10] | Potency [18]
active: activity change, negative = cytotoxicity [17] -124%

COc1ccc(Cc2nccc3cc(OC)c(OC)cc23)cc1OC
inactive: outcome [6]
active: Potency [11] 25.1 µM and 10 µM and 31.6 µM

COc1cccc(-c2cc(=O)c3ccccc3o2)c1N
active: Potency [11] 3.16 µM and 200 nM
inactive: outcome [4] | Potency [12] > 46 µM | outcome [6]

CCn1cc(C(=O)O)c(=O)c2ccc(C)nc21
inactive: Potency [2] > 92 µM | Potency [19] > 92 µM | Potency [13] > 92 µM | Potency [14] > 92 µM | Potency [3] > 92 µM | Potency [15] > 92 µM | Potency [16] | activity change, negative = cytotoxicity [17] 4.63% | Potency [7] | Potency [8] | Potency [9] | Potency [10] | Potency [18]

O=C(O)Cc1cccc2ccccc12
inactive: Potency [2] > 92 µM | Potency [19] > 92 µM | Potency [13] > 92 µM | Potency [14] > 92 µM | Potency [3] > 92 µM | Potency [15] > 92 µM | outcome [6] | Potency [16] | activity change, negative = cytotoxicity [17] -29.6% | Potency [7] | Potency [8] | Potency [9] | Potency [10] | Potency [18]

CN(C)CCC(c1ccccc1)c1ccccn1 (centres undefined)
inactive: Potency [2] > 92 µM | Potency [19] > 92 µM | Potency [13] > 92 µM | Potency [14] > 92 µM | Potency [3] > 92 µM | Potency [15] > 92 µM | outcome [6] | Potency [16] | activity change, negative = cytotoxicity [17] -2.83% | Potency [7] | Potency [8] | Potency [9] | Potency [10] | Potency [18]
